Experimental data from PubChem BioAssay (EPA / NIEHS).
The source made the active and inactive calls. How the source made its calls: active means hit-call score of the fitted dose curve at least 0.9, where 1 is the maximum; inactive means score below 0.9.

Read-out: Vascular endothelial growth factor receptor 2 (Homo sapiens) (UniProt P35968)
Experiment: BSK_4H_VEGFRII: BioMAP Diversity Plus: 4H Assay for Vascular endothelial growth factor receptor 2 (VEGFR2) Biomarker Activity (AID 2283031)
Details: primary human endothelial cells (HUVEC); actives raise or lower the signal
Description: BSK_4H is a cell-based, multiplexed-readout assay that uses umbilical vein endothelium, a human vascular primary cell, with measurements taken at 24 hours after chemical dosing in a 96-well plate.BSK_4H_VEGFRII is an assay component measured in the BSK_4H assay. It measures VEGFRII antibody related to regulation of gene expression using ELISA technology.Data from the assay component BSK_4H_VEGFRII was analyzed into 1 assay endpoint. This assay endpoint, BSK_4H_VEGFRII, was analyzed with bidirectional fitting relative to DMSO as the negative control and baseline of activity. Using a type of binding reporter, gain or loss-of-signal activity can be used to understand changes in the signaling as they relate to the gene KDR. Furthermore, this assay endpoint can be referred to as a primary readout, because this assay has produced multiple assay endpoints where this one serves a signaling function. To generalize the intended target to other relatable targets, this assay endpoint is annotated to the kinase intended target family, where the subfamily is receptor tyrosine kinase.
The levels of cell surface (or secreted, indicated by the prefix "s") biomarker endpoints were measured by ELISA. Overt cytotoxicity to cells in confluent adherent cultures (all systems other than the BT system) was assessed by measuring total protein levels using sulforhodamine B (SRB) staining in parallel cultures at the time of biomarker measurements, indicated as SRB endpoints. For proliferation assays for adherent cell types, individual cell types are cultured at sub-confluence and relative cell numbers quantified by SRB staining at time points optimized for each system (48 h: 3C and CASM3C systems; 72 h: BT and HDF3CGF systems; 96 h: SAg system). SRB was performed by staining cells with 0.1% SRB after fixation with 10% TCA and reading wells at 560 nm.Viability and proliferation of PBMC (T cells) was quantified by Alamar Blue reduction for the SAg and BT systems. For PBMC viability (referred to as PBMC Cytotoxicity within the assay endpoint names), cells were plated (75,000/well in a 96-well plate) and then chemical samples added for 1 h before addition of activators, SEB and TSST-1 (20 ng/mL final concentration each). Cells were incubated for 90 h. Then, Alamar Blue (20 uL/well) (Invitrogen, Cat DAL1100) was added for 6 h, and the plates were read with a fluorescence microplate reader at 546/580 nm (excitation/emission). For PBMC proliferation, cells were plated and activated as above but incubated for only 16 h prior to addition of Alamar Blue. Plates were read after 6 h.

Compound	outcome	AC50
Nc1ccc2c(c1)C(=O)c1ccccc1C2=O	inactive	–
COc1ccc(S(=O)(=O)N2C(=O)[C@@](c3ccccc3OC)(N3C[C@H](O)C[C@H]3C(=O)N(C)C)c3cc(Cl)ccc32)c(OC)c1	inactive	–
Cc1ccc2ncccc2c1	inactive	–
NCC1(Cc2noc(=O)[nH]2)CCCCC1	inactive	–
Cc1cccc(C)c1O	inactive	–
O=[N+]([O-])C(CO)(CO)CO	inactive	–
FC(F)(F)C(F)(F)C(F)(F)C(F)(F)C(F)(F)C(F)(F)CCI	inactive	–
CCCCC(CC)COC(=O)CC(C(=O)OCC(CC)CCCC)S(=O)(=O)O (stereo not given)	inactive	–
CCCCCCCCCCC	inactive	–
CC(=O)OC/C=C(\C)CCC=C(C)C	inactive	–
Cc1oc(-c2ccccc2)nc1CCOc1cccc2c1ccn2CCC(=O)O	inactive	–
CCCCCC(=O)O	inactive	–
Cc1nc(-c2ccc3c(c2)CCN(CCC2CCC(NC(=O)/C=C/c4ccc(F)cc4)CC2)CC3)no1 (stereo not given)	inactive	–
CNCc1cc(F)ccc1Oc1ccc(Cl)c(Cl)c1	inactive	–
Oc1ccc2ccccc2c1N=Nc1ccccc1	inactive	–
O=C(OCCCCCOC(=O)c1ccccc1)c1ccccc1	inactive	–
CC(=O)Oc1ccccc1C(=O)O	inactive	–
Cc1ccc(Cl)cc1	inactive	–
CCCCCCCC=O	inactive	–
Cc1ccc(C(C)C)c(O)c1	inactive	–

Compound	outcome	AC50
Cc1nc(C)nc(N2C[C@@H](C)N(c3ccnc([C@@H](C)O)n3)[C@@H](C)C2)n1	inactive	–
CCCCCCCCCCCC(=O)OC	inactive	–
COC(=O)c1ccc(O)cc1	inactive	–
CNC(=O)[C@H]1O[C@@H](n2cnc3c(NCc4cc(Cl)ccc4OCc4cc(C)no4)ncnc32)[C@H](O)[C@@H]1N	inactive	–
Oc1ccc2c(c1)OC[C@@H](N1CCC(O)(c3ccc(F)cc3)CC1)[C@H]2O	inactive	–
CC1(C)CC(N=C=O)CC(C)(CN=C=O)C1 (stereo not given)	inactive	–
Cc1ccc(C)c(O)c1C	inactive	–
CCOc1ccc2c(c1)C(C)=CC(C)(C)N2	inactive	–
O=C(O)CCCCC(=O)O	inactive	–
CC(CO)OC(C)CO (stereo not given) (tested in a mixture with another compound)	inactive	–
CCc1c(C(=O)NN2CCCCC2)nn(-c2ccc(Cl)cc2Cl)c1-c1ccc(Br)cc1	–	9.41 µM (active)
CC=Cc1ccc(O)c(OC)c1	inactive	–
Nc1ccc(S(=O)(=O)c2ccc(N)cc2)cc1	inactive	–
Cc1cccc(Nc2cc(Cl)nc(SCC(=O)O)n2)c1C	inactive	–
C[C@]12C=CC(=O)C=C1CC[C@@H]1[C@@H]2C(=O)C[C@@]2(C)[C@H]1CC[C@]2(O)C(=O)CO	inactive	–
CC(C)c1ccc(C(=O)N=C(N)N)cc1S(C)(=O)=O	inactive	–
COc1ccc2c(c1)c(CC(=O)O)c(C)n2C(=O)c1ccc(Cl)cc1	inactive	–
c1cc(-c2ccncc2)ccn1	inactive	–
C=CCOC(=O)c1ccccc1C(=O)OCC=C	inactive	–
C1CCC(SSC2CCCCC2)CC1	inactive	–
